Measurements: ChEMBL document CHEMBL2218924, “A broad activity screen in support of a chemogenomic map for kinase signalling research and drug discovery” (Biochem J, 2013)

molecular target: T1, Serine/threonine-protein kinase STK11 (Homo sapiens) (UniProt Q15831); settings: at 10 µM
T1 sequence (whole entry): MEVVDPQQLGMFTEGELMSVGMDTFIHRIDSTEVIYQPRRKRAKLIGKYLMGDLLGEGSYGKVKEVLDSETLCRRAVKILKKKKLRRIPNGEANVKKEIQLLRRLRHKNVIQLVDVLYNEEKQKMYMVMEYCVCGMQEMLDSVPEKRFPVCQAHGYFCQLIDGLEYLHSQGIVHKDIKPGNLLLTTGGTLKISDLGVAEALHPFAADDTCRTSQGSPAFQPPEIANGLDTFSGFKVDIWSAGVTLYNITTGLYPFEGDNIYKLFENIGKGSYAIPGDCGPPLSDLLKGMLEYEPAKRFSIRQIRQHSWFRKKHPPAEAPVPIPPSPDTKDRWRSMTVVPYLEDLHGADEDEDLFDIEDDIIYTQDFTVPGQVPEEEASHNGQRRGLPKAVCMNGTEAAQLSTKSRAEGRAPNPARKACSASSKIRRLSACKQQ

Question: `N#C/C(=C1/Nc2ccccc2S1)c1ccnc(NCCc2cccnc2)n1` was tested. Which residual activity did it give?
Answer: 81%

Question: For `N#C/C(=C\c1ccc(O)c(O)c1)C(=O)NCc1ccccc1`, which residual activity is on record?
Answer: 100%

Question: How did the residual activity turn out when `O=C(Nc1nc2ccccc2n1CCN1CCOCC1)c1cccc([N+](=O)[O-])c1` was run?
Answer: 100%

Question: How did the residual activity turn out when `COc1ccc(Cl)cc1NC(=O)Nc1cc(C)nc2ccccc12` was run?
Answer: 95%

Question: How did the residual activity turn out when `NC(=O)c1cccc(-c2cc(Nc3ccc(OC(F)(F)F)cc3)ncn2)c1` was run?
Answer: 98%

Question: Which residual activity does the source give for `O=C(Nc1ccc(Cl)cc1)c1ccccc1NCc1ccncc1` here?
Answer: 99%

Question: With `O=C1C(Cl)=C(N2C(=O)CCC2=O)C(=O)c2ccccc21` as the compound, how does the residual activity read?
Answer: 89%

Question: With `N#Cc1c(NC(=O)c2cccc3ccccc23)sc2c1CCCC2` as the compound, how does the residual activity read?
Answer: 93%

Question: For `CC(C)[C@H](CO)Nc1nc(Nc2cc(N)cc(Cl)c2)c2ncn(C(C)C)c2n1`, which residual activity is on record?
Answer: 72%

Question: `Nc1n[nH]c2nc3ccccc3nc12` was tested. Which residual activity did it give?
Answer: 88%

Question: How did the residual activity turn out when `CSc1nc(-c2ccc(F)cc2)c(-c2ccnc(NC(C)c3ccccc3)c2)[nH]1` (stereo unspecified) was run?
Answer: 98%

Question: With `COc1cc2nccc(Oc3ccc(NC(=O)Nc4cc(C)on4)c(Cl)c3)c2cc1OC` as the compound, how does the residual activity read?
Answer: 101%

Question: Which residual activity does the source give for `O=C1NC(=O)C(c2c[nH]c3ccccc23)=C1c1c[nH]c2ccccc12` here?
Answer: 97%

Question: With `O=C1Cc2c([nH]c3ccc(Br)cc23)-c2ccccc2N1` as the compound, how does the residual activity read?
Answer: 95%

Question: `O=C1NC(=O)C(c2cn(CCCn3ccnc3)c3ccccc23)=C1Nc1ccccc1` was tested. Which residual activity did it give?
Answer: 103%

molecular target: Serine/threonine-protein kinase 10 (Homo sapiens) (UniProt O94804); settings: at 1 µM
Sequence (O94804 whole entry, looked up): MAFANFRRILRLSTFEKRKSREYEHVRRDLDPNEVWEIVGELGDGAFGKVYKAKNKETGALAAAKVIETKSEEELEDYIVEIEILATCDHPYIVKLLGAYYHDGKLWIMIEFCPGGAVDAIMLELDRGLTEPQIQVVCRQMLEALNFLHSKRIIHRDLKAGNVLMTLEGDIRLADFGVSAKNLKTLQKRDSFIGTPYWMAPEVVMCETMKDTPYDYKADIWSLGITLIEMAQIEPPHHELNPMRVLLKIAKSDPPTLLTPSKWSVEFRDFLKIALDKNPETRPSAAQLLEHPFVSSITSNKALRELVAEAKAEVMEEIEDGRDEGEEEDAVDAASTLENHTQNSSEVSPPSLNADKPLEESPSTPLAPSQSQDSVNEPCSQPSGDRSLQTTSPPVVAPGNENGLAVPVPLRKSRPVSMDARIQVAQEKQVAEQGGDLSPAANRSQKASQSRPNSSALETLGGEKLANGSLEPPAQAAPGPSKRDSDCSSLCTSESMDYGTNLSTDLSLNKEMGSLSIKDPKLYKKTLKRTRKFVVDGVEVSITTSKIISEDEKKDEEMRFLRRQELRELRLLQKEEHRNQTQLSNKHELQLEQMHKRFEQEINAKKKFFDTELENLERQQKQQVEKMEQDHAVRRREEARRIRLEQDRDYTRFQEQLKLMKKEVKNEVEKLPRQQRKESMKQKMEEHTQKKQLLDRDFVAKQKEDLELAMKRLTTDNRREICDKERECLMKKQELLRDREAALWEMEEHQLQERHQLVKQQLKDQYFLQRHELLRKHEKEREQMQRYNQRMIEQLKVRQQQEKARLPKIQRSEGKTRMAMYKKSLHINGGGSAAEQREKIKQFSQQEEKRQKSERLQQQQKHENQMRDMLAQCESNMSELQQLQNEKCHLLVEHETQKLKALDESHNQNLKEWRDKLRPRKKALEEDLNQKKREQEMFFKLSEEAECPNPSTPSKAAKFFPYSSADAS

Question: How did the residual activity turn out when `N#C/C(=C1/Nc2ccccc2S1)c1ccnc(NCCc2cccnc2)n1` was run?
Answer: 78%

Question: Which residual activity does the source give for `COc1ccc(Cl)cc1NC(=O)Nc1cc(C)nc2ccccc12` here?
Answer: 96%

Question: Which residual activity does the source give for `O=C(Nc1ccc(Cl)cc1)c1ccccc1NCc1ccncc1` here?
Answer: 82%

Question: Which residual activity does the source give for `O=C1C(Cl)=C(N2C(=O)CCC2=O)C(=O)c2ccccc21` here?
Answer: 95%

Question: How did the residual activity turn out when `O=C1Cc2c([nH]c3ccc([N+](=O)[O-])cc23)-c2ccccc2N1` was run?
Answer: 102%

Question: For `N#Cc1c(NC(=O)c2cccc3ccccc23)sc2c1CCCC2`, which residual activity is on record?
Answer: 90%

Question: Which residual activity does the source give for `CC(C)[C@H](CO)Nc1nc(Nc2cc(N)cc(Cl)c2)c2ncn(C(C)C)c2n1` here?
Answer: 57%

Question: `Nc1n[nH]c2nc3ccccc3nc12` was tested. Which residual activity did it give?
Answer: 88%

Question: Which residual activity does the source give for `Oc1cccc(-c2nc(N3CCOCC3)c3oc4ncccc4c3n2)c1` here?
Answer: 96%

Question: Which residual activity does the source give for `O=C(c1ccccc1)c1ccc(N2CCOCC2)cc1O` here?
Answer: 91%

Question: `O=C1Nc2ccccc2/C1=C\c1c(Cl)[nH]c2ccccc12` was tested. Which residual activity did it give?
Answer: 84%

Question: Which residual activity does the source give for `O=S(=O)(NCCNC/C=C/c1ccc(Br)cc1)c1cccc2cnccc12` here?
Answer: 71%

Question: For `NC(=O)c1ccc(-c2nc(-c3ccc4c(c3)OCCO4)c(-c3ccccn3)[nH]2)cc1`, which residual activity is on record?
Answer: 65%

Question: For `COc1cc2nccc(Oc3ccc(NC(=O)Nc4cc(C)on4)c(Cl)c3)c2cc1OC`, which residual activity is on record?
Answer: 8%

Question: Which residual activity does the source give for `O=C1NC(=O)C(c2c[nH]c3ccccc23)=C1c1c[nH]c2ccccc12` here?
Answer: 39%

Question: For `O=C1Cc2c([nH]c3ccc(Br)cc23)-c2ccccc2N1`, which residual activity is on record?
Answer: 96%

Question: With `O=C1NC(=O)C(c2cn(CCCn3ccnc3)c3ccccc23)=C1Nc1ccccc1` as the compound, how does the residual activity read?
Answer: 21%

molecular target: Serine/threonine-protein kinase 10 (Homo sapiens) (UniProt O94804); settings: at 10 µM

Question: For `N#C/C(=C1/Nc2ccccc2S1)c1ccnc(NCCc2cccnc2)n1`, which residual activity is on record?
Answer: 39%

Question: With `COc1ccc(Cl)cc1NC(=O)Nc1cc(C)nc2ccccc12` as the compound, how does the residual activity read?
Answer: 96%

Question: `O=C(Nc1ccc(Cl)cc1)c1ccccc1NCc1ccncc1` was tested. Which residual activity did it give?
Answer: 64%

Question: For `O=C1C(Cl)=C(N2C(=O)CCC2=O)C(=O)c2ccccc21`, which residual activity is on record?
Answer: 90%

Question: Which residual activity does the source give for `O=C1Cc2c([nH]c3ccc([N+](=O)[O-])cc23)-c2ccccc2N1` here?
Answer: 110%

Question: `N#Cc1c(NC(=O)c2cccc3ccccc23)sc2c1CCCC2` was tested. Which residual activity did it give?
Answer: 92%

Question: For `CC(C)[C@H](CO)Nc1nc(Nc2cc(N)cc(Cl)c2)c2ncn(C(C)C)c2n1`, which residual activity is on record?
Answer: 17%

Question: For `Nc1n[nH]c2nc3ccccc3nc12`, which residual activity is on record?
Answer: 78%

Question: For `Oc1cccc(-c2nc(N3CCOCC3)c3oc4ncccc4c3n2)c1`, which residual activity is on record?
Answer: 87%

Question: Which residual activity does the source give for `CSc1nc(-c2ccc(F)cc2)c(-c2ccnc(NC(C)c3ccccc3)c2)[nH]1` (stereo unspecified) here?
Answer: 96%

Question: How did the residual activity turn out when `Cc1cc(C)c(/C=C2\C(=O)Nc3ccccc32)[nH]1` was run?
Answer: 45%

Question: With `O=c1c(-c2ccc(F)cc2)c(-c2ccncc2)[nH]n1-c1ccc(Cl)cc1` as the compound, how does the residual activity read?
Answer: 99%

Question: `O=C(c1ccccc1)c1ccc(N2CCOCC2)cc1O` was tested. Which residual activity did it give?
Answer: 91%

Question: With `O=C1Nc2ccccc2/C1=C\c1c(Cl)[nH]c2ccccc12` as the compound, how does the residual activity read?
Answer: 36%

Question: How did the residual activity turn out when `O=S(=O)(NCCNC/C=C/c1ccc(Br)cc1)c1cccc2cnccc12` was run?
Answer: 53%

Question: For `NC(=O)c1ccc(-c2nc(-c3ccc4c(c3)OCCO4)c(-c3ccccn3)[nH]2)cc1`, which residual activity is on record?
Answer: 68%

Question: `COc1cc2nccc(Oc3ccc(NC(=O)Nc4cc(C)on4)c(Cl)c3)c2cc1OC` was tested. Which residual activity did it give?
Answer: 8%

Question: With `O=C1NC(=O)C(c2c[nH]c3ccccc23)=C1c1c[nH]c2ccccc12` as the compound, how does the residual activity read?
Answer: 15%

Question: With `O=C1Cc2c([nH]c3ccc(Br)cc23)-c2ccccc2N1` as the compound, how does the residual activity read?
Answer: 56%

Question: Which residual activity does the source give for `O=C1NC(=O)C(c2cn(CCCn3ccnc3)c3ccccc23)=C1Nc1ccccc1` here?
Answer: 6%

Question: With `Fc1ccc(-c2nc3n(c2-c2ccncc2)CCS3)cc1` as the compound, how does the residual activity read?
Answer: 99%

molecular target: Tyrosine-protein kinase Lck (Homo sapiens) (UniProt P06239); settings: at 1 µM
Sequence (P06239 2-509 limits assumed): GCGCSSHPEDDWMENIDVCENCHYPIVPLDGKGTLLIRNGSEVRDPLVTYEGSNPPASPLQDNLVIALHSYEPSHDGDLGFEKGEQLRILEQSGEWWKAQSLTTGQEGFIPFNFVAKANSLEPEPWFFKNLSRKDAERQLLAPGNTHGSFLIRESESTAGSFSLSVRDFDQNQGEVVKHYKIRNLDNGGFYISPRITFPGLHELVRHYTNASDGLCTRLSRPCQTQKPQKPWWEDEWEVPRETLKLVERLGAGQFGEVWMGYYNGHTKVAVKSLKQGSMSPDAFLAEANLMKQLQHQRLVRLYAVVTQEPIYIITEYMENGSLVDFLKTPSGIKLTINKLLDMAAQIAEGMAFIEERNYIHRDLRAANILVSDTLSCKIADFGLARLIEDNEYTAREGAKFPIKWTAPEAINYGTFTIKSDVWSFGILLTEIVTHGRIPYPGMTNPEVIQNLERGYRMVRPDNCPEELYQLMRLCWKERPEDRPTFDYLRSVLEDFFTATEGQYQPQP

Question: For `CN([C@@H](Cc1ccc(OS(=O)(=O)c2cccc3cnccc23)cc1)C(=O)N1CCN(c2ccccc2)CC1)S(=O)(=O)c1cccc2cnccc12`, which residual activity is on record?
Answer: 144%

Question: How did the residual activity turn out when `NC(=O)c1cccc(-c2cc(Nc3ccc(OC(F)(F)F)cc3)ncn2)c1` was run?
Answer: 139%

Question: How did the residual activity turn out when `O=C1C(Cl)=C(N2C(=O)CCC2=O)C(=O)c2ccccc21` was run?
Answer: 76%

Question: With `O=C1Cc2c([nH]c3ccc([N+](=O)[O-])cc23)-c2ccccc2N1` as the compound, how does the residual activity read?
Answer: 22%

Question: How did the residual activity turn out when `COc1ccc(-c2cnc3c(-c4ccsc4)cnn3c2)cc1` was run?
Answer: 139%

Question: How did the residual activity turn out when `CSc1nc(-c2ccc(F)cc2)c(-c2ccnc(NC(C)c3ccccc3)c2)[nH]1` (stereo unspecified) was run?
Answer: 85%

Question: With `O=C(c1ccccc1)c1ccc(N2CCOCC2)cc1O` as the compound, how does the residual activity read?
Answer: 137%

Question: Which residual activity does the source give for `O=C1Nc2ccccc2/C1=C\c1c(Cl)[nH]c2ccccc12` here?
Answer: 83%

Question: Which residual activity does the source give for `COc1cc2nccc(Oc3ccc(NC(=O)Nc4cc(C)on4)c(Cl)c3)c2cc1OC` here?
Answer: 3%

Question: For `O=C1NC(=O)C(c2c[nH]c3ccccc23)=C1c1c[nH]c2ccccc12`, which residual activity is on record?
Answer: 78%

Question: How did the residual activity turn out when `O=C1NC(=O)C(c2cn(CCCn3ccnc3)c3ccccc23)=C1Nc1ccccc1` was run?
Answer: 130%

Question: For `COc1ccc(CNC(=O)Nc2ncc([N+](=O)[O-])s2)cc1`, which residual activity is on record?
Answer: 80%

Question: How did the residual activity turn out when `COc1ccc(COc2ccc(Cc3cnc(N)nc3N)cc2OC)cc1` was run?
Answer: 110%
